Source: PubChem BioAssay (NCATS)
Inconclusive results are not listed. Activity calls are given as the source filed them. Calls follow the shape of the dose curve; as a rule, active = well fitted cell-killing curve with a large enough effect; inconclusive = small, poorly fitted or top-dose-only effect; inactive = no such curve, though single readings can be large or run the other way.

Experiment: qHTS of pediatric cancer cell lines to identify multiple opportunities for drug repurposing: Confirmatory screen for SK-N-MC cells (AID 1347111);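 also: cells exposed to compound for 48 h before the readout; nearly all actives have a fitted effect of over 70% in size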
Settings: SK-N-MC cell viability; series mostly up to 45.9 µM
From the text: Drug repurposing or repositioning has been offered as a strategy for drug development in oncology programs. This approach has special potential for childhood cancers and other rare or orphan diseases, where the expected return on new drug development has been a disincentive to pharmaceuticals.
In this project we exploit the poly-pharmacology of drugs to discover new indications via phenotypic screening of a panel of 19 well-characterized cell lines derived from solid tumors seen in children and adolescents. The goal is to identify approved drugs with previously unrecognized anticancer properties that has the potential to reveal new mechanisms and biological processes involved in carcinogenesis or drug resistance. We employed a titration-based paradigm (quantitative high-throughput screening or qHTS), where all compounds were tested at multiple concentrations for their effect on cell viability. Concentration-response curves (CRCs) were derived directly from the primary screen, and both potency and efficacy values were used to identify compounds with robust bioactivity profiles. We screened the NIH Chemical Genomics Center (NCGC) Pharmaceutical Collection (NPC) and Mechanism Interrogation Plate (MIPE) small molecule collections of approved and investigational compounds against these cell lines; and measured metabolically active cells after 48 hours of compound treatment as a proxy for cell viability.
Assay Submitter: Nathalia J. Martinez, National Center for Advancing Translational Sciences, National Institutes of Health, Rockville, MD, USA; email: natalia.martinez@nih.gov
[1] Shen, M et al. Quantitative high-throughput phenotypic screening of pediatric cancer cell lines identifies multiple opportunities for drug repurposing. Oncotarget 2017 Dec 19;9(4):4758-4772. PMID 29435139.
The cells were obtained from University of North Carolina (UNC), Pediatric Preclinical Testing Program (PPT), and Coriell Institute (CI).
qHTS cell viability assay:
Cells were assayed in growth media at a density of 500-1,000 cells/well. Five microliters of cells were dispensed into 1,536-well, white, solid-bottom, TC-treated plates (Greiner Bio One) using a multidrop dispenser and incubated at 37 degrees C, 5% CO2, under a humidified atmosphere for 5 hours. Twenty-three nanoliters of compounds and controls (neutral control DMSO or positive control bortezomib at final concentration of 2.3 µM) were subsequently transferred by Kalypsys pintool. For primary screens, the MIPE collection was tested at 11-point dilutions (final concentrations range from 0.78 nM to 46 µM) and the NPC collection at 8-point dilutions (final concentrations range from 0.59nM to 46 µM). Compounds tested in follow-up screens were assayed at 11-point dilutions. Cells were incubated for 48 hours, followed by addition of 3 uL of CellTiter-Glo (Promega). After a 15 min incubation at room temperature, samples were analyzed for luminescence intensity using a ViewLux High-throughput CCD imager equipped with clear filters.
Potency is read from the fitted curve at half-maximal effect.

Structure (SMILES) | Potency
Nc1ccc(-c2ccc3ncc4ccc(=O)n(-c5cccc(C(F)(F)F)c5)c4c3c2)cn1 | 0.131 µM (active)
CON(C)C(=O)N1N=C(c2cc(F)ccc2F)S[C@]1(CCCN)c1ccccc1 | 0.0093 µM (active)
O=C(CC12CC3CC(CC(C3)C1)C2)Nc1cccc2nc(NCCNCCO)ccc12 | 23.3 µM (active)
Cc1ccc(S(=O)(=O)Nc2nc3ccccc3nc2Nc2ccc3nsnc3c2)cc1 | 0.256 µM (active)
CN[C@@H]1CN(c2ccc3c(=O)c(C(=O)O)cn(-c4nccs4)c3n2)C[C@@H]1OC | 1.44 µM (active)
CCNC(=O)c1noc(-c2cc(C(C)C)c(O)cc2O)c1-c1ccc(CN2CCOCC2)cc1 | 0.0827 µM (active)
CCC(C)SSc1ncc[nH]1 (stereo not given) | 8.27 µM (active)
CCCC1OC2C[C@@H]3[C@H]4CCC5=CC(=O)C=C[C@]5(C)[C@H]4C(O)C[C@]3(C)[C@]2(C(=O)CO)O1 (stereo not given in full) | 26.1 µM (active)
CC1CNc2c(cccc2S(=O)(=O)N[C@@H](CCCN=C(N)N)C(=O)N2CC[C@@H](C)C[C@@H]2C(=O)O)C1 (stereo not given in full) | 20.8 µM (active)
CN1N=C(N)c2cn([C@@H]3O[C@H](COP(=O)(O)O)[C@@H](O)[C@@H]3O)c3ncnc1c23 | 3.69 µM (active)
CSc1cccc(Nc2ncc3cc(-c4c(Cl)cccc4Cl)c(=O)n(C)c3n2)c1 | 2.61 µM (active)
CCC(=O)N1CCN(c2ccc(-n3c(=O)ccc4cnc5ccc(-c6cnc7ccccc7c6)cc5c43)cc2C(F)(F)F)CC1 | 9.27 µM (active)
Cc1csc(-c2nnc(Nc3ccc(Oc4ncccc4-c4ccnc(N)n4)cc3)c3ccccc23)c1 | 0.0261 µM (active)
COC(=O)Nc1ccc(-c2nc(N3CCOCC3)c3cnn(C4CCN(C(=O)OC)CC4)c3n2)cc1 | 4.65 µM (active)
CC1(C)CC(=O)c2c(C(F)(F)F)nn(-c3ccc(C(N)=O)c(NC4CCC(O)CC4)c3)c2C1 (stereo not given) | 0.165 µM (active)
CN(C(Cc1ccc(OS(=O)(=O)c2cccc3cnccc23)cc1)C(=O)N1CCN(c2ccccc2)CC1)S(=O)(=O)c1cccc2cnccc12 (stereo not given) | 2.93 µM (active)
COc1cc([C@@H]2c3cc4c(cc3[C@@H](O[C@@H]3O[C@@H]5CO[C@@H](C)O[C@@H]5[C@H](O)[C@@H]3O)[C@H]3COC(=O)[C@H]23)OCO4)cc(OC)c1O | 1.04 µM (active)
Cc1cccc(-c2[nH]c(C(C)(C)C)nc2-c2ccc3c(c2)OCO3)n1 | 7.37 µM (active)
C=C1[C@H](n2cnc3c(=O)[nH]c(N)nc32)C[C@H](O)[C@H]1CO | 7.37 µM (active)
Cc1ccc(C(=O)N(CCCN)[C@@H](c2nc3cc(Cl)ccc3c(=O)n2Cc2ccccc2)C(C)C)cc1 | 0.024 µM (active)

Structure (SMILES) | Potency
FC(F)(F)c1ccc(C=Cc2nc(COc3ccc(CCCCn4ccnn4)cc3)co2)cc1 | 1.17 µM (active)
CCOC(=O)[C@H](CCc1ccccc1)N[C@@H](C)C(=O)N1CCCC1C(=O)O (stereo not given in full) | 14.7 µM (active)
CO[C@H]1/C=C\O[C@@]2(C)Oc3c(C)c(O)c4c(O)c(c(C=NN5CCN(C6CCCC6)CC5)c(O)c4c3C2=O)NC(=O)C(C)=CC=C[C@H](C)[C@H](O)[C@@H](C)[C@@H](O)[C@@H](C)[C@H](OC(C)=O)[C@H]1C | 20.8 µM (active)
COc1ccc2c(c1)c(C1=C(c3c[nH]c4ccccc34)C(=O)NC1=O)cn2CCCN(C)C | 8.27 µM (active)
CC(C)(C)c1[nH]cnc1C=c1[nH]c(=O)c(=Cc2ccccc2)[nH]c1=O | 0.0101 µM (active)
Cc1cnc(-c2cc(N3CCN(C(=O)CCS(C)(=O)=O)CC3)ncc2Cl)c(C)c1 | inactive
COC1CCC(C(=O)c2ccc3nc4c(cc3c2)CCCO4)CC1 (stereo not given) | inactive
C[C@@H]1[C@H](O)[C@@H](C)C=CC=CC=CC=CC=CC=CC=C[C@H](O[C@@H]2O[C@H](C)[C@H](O)[C@H](N)[C@@H]2O)C[C@@H]2O[C@](O)(C[C@@H](O)C[C@@H](O)[C@H](O)CC[C@@H](O)C[C@@H](O)CC(=O)O[C@H]1C)C[C@H](O)[C@@H]2C(=O)O | 10.4 µM (active)
Nc1ccn([C@@H]2O[C@H](CO)[C@@H](O)[C@H]2O)c(=O)n1 | 2.61 µM (active)
CCC(=O)OCC(=O)[C@@]1(OC(=O)CC)[C@@H](C)C[C@@H]2[C@H]3CCC4=CC(=O)C=C[C@]4(C)[C@@]3(F)[C@@H](O)C[C@@]21C | inactive
NC(N)=Nc1nc(CSCCC(N)=NS(N)(=O)=O)cs1 | inactive
CC1C(=O)OC2C(O)C34C5CC(C(C)(C)C)C36C(OC(=O)C6O)OC4(C(=O)O5)C12O (stereo not given) | inactive
O=C1NC(=O)C(c2cnc3ccccn23)=C1c1cn2c3c(cccc13)CN(C(=O)N1CCOCC1)CC2 | 14.7 µM (active)
CC[C@]1(O)C[C@H]2CN(CCC3=c4ccccc4=N[C]3[C@@](C(=O)OC)(c3cc4c(cc3OC)N(C)[C@H]3[C@@](O)(C(N)=O)[C@H](O)[C@]5(CC)C=CCN6CC[C@]43[C@@H]65)C2)C1 | 0.117 µM (active)
C[C@@]1(c2cc(-c3cncnc3)c(F)cc2F)CCSC(N)=N1 | 7.37 µM (active)
COc1cc2c(cc1Cc1cccc(Cl)c1F)c(=O)c(C(=O)O)cn2[C@H](CO)C(C)C | 14.7 µM (active)
CC(C)C[C@@H](C(=O)N[C@H](C(=O)OC1CCCC1)c1ccccc1)[C@H](O)C(=O)NO | 20.8 µM (active)
Cc1ccc(C(=O)N(CCCN)[C@@H](c2oc3cc(Cl)ccc3c(=O)c2Cc2ccccc2)C(C)C)cc1 | 0.0059 µM (active)
C=CC(=O)Nc1cccc(Sc2nc(Nc3ccc(N4CCN(C)CC4)cc3)ncc2Cl)c1 | 1.04 µM (active)
O=c1[nH]nc(OCCCc2ccc(Cl)cc2)c(NCc2cccnc2)c1Br | 16.5 µM (active)
